# High-throughput results from PubChem.
# Many of the other results were omitted from the sample, so hits are more common in it than they were.
# TDP1 cell CPT – DT40-hTDP1 cell growth loss with CPT; chicken DT40 Tdp1-/-;hTDP1 cells + 20 nM CPT, ATP luminescence, 48 h; Potency, µM (top dose mostly 46.2 µM), actives largely listed as inhibitors; hit rate 12% among 420,000; also: nearly all actives have a fitted effect of over 55% in size
#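 Chicken DT40 Tdp1-/- cells complemented with human TDP1, 400 cells/well, exposed to compounds plus 20 nM camptothecin for at least 48 h at 37 C; viability read as ATP content by CellTiter-Glo luminescence.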
# IL1B secr inh – blocks inflammasome-driven IL-1 beta release. THP-1 LPS/ATP IL-1B secretion, AlphaLISA, 16 h; stronger effect = lower value. activity change, % at 57.5 µM. hit rate 4.7% among 360,000. AID 743279; in the data active = activity change below about -50%; inconclusive = mostly about -30% to -49%
#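 THP-1 cells pretreated 1 hr with compounds (up to 57.5 uM final), then stimulated with LPS (250 ng/mL final) plus ATP (1.25 mM final); secreted IL-1B measured by AlphaLISA after 16 hr, decreased signal indicating inhibition.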
# ALOX12 inh – blocks human arachidonate 12S-lipoxygenase | purified 12hLO, xylenol orange hydroperoxide absorbance | P18054 | AID 1671190 | Potency, µM (top dose mostly 108 µM), most hits filed as inhibitors | hit rate 1.1% among 580,000
# Target sequence (P18054 whole entry, looked up): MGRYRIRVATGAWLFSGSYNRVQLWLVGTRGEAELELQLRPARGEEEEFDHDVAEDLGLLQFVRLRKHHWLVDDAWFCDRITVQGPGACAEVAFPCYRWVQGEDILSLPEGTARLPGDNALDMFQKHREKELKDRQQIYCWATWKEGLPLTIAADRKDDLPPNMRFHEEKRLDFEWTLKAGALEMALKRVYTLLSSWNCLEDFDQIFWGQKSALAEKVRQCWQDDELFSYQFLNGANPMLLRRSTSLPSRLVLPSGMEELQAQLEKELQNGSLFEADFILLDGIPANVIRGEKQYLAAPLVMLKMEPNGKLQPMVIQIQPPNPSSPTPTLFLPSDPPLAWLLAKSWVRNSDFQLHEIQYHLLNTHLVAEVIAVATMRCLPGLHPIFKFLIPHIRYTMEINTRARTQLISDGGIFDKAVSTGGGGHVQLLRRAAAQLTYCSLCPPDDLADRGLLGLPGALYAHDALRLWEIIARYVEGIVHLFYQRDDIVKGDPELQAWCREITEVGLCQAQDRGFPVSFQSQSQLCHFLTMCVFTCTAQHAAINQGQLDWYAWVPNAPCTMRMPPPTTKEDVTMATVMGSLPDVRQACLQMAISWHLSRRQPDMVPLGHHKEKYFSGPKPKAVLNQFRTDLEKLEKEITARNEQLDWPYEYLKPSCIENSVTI
#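 Purified human 12hLO (150 nM final) in 25 mM Hepes, 0.01% Triton X-100, pH 7.0 was preincubated 15 min at room temperature with compound. Then 40 uM arachidonic acid was added, 30 min. Hydroperoxide was read by Fe-XO absorbance ratio 573/405 nm.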
# HT1080-NT tox – kills 2HG-producing HT-1080-NT fibrosarcoma cells; HT-1080-NT fibrosarcoma viability, CellTiter-Glo ATP luminescence, 48 h; Potency, µM (series often up to 46.1 µM), most hits filed as cytotoxic; hit rate 1.6% among 360,000; AID 686970;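 also: NT is the 2HG producing partner of a matched IDH1 knockdown line; nearly all actives have a fitted effect of over 55% in size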
#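 Luminescent CellTiter-Glo readout after 48 hours of compound exposure at 37 degrees C defined viability of HT-1080-NT cells. Activity was normalized to DMSO wells and cell-free media wells; concentration-response curves were fitted and assigned curve classes.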
# HT1080 IDH1KD tx – kills HT-1080 cells with IDH1 knockdown. hit rate 2% among 360,000. Potency, µM (doses to about 46.1 µM), hits mostly cytotoxic. HT-1080 IDH1 knockdown viability, ATP luminescence, 48 h
#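 Knockdown cells (IDH1KD HT-1080) received compounds 2 h after plating at 750 cells/well and were kept 48 h at 37 °C in 5% FBS RPMI. A CellTiter-Glo luminescence read gave % activity for curve fitting.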
# DT40 TDP1 no CPT – qHTS for Inhibitors of human tyrosyl-DNA phosphodiesterase 1 (TDP1): qHTS in cells in absence of CPT. DT40 Tdp1-/- hTDP1 cells, no CPT, ATP luminescence, 48 h. Potency, µM (series often up to 46.2 µM), most hits filed as inhibitors. hit rate 15% among 420,000. AID 686978, 2013; also: nearly all actives have a fitted effect of over 55% in size
#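 Seeded 400 DT40-hTDP1 cells/well (vehicle DMSO, no 20 nM CPT); pinned compounds; ≥48 hr at 37 °C; CellTiter-Glo luminescence as viability measure.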
# Numbers stand for hits; n = inactive; u = inconclusive; x = no result given. Unless noted, calls follow the shape of the dose curve; as a rule, active = well fitted curve in the direction sought with a large enough effect; inconclusive = small, poorly fitted or top-dose-only effect, or another doubt; inactive = no such curve, though single readings can be large; an effect the other way counts as inactive or inconclusive.
SMILES,TDP1 cell CPT,IL1B secr inh,ALOX12 inh,HT1080-NT tox,HT1080 IDH1KD tx,DT40 TDP1 no CPT
COc1ccc(CN2C(=O)COC[C@H]2C(=O)Nc2cc(F)cc(F)c2)cc1OC,x,x,n,x,x,x
COCCNc1nc(NCCOc2ccccc2)c2sc(-c3ccccc3)cc2n1,16.4µM,-107.5,u,14.6µM,23.1µM,14.6µM
COc1ccc(C2(C(=O)N3CCC[C@H]3c3nc(-c4ccccc4Cl)no3)CC2)cc1,x,x,n,x,x,x
COc1cccc(C(=O)NCCc2csc3nc(-c4ccccc4F)nn23)c1OC,26µM,x,n,x,x,15µM
Cc1cc(C(Br)(Br)Br)nc2ccccc12,2.51µM,x,x,x,x,2.51µM
O=C(Nc1cccc(S(=O)(=O)N2CCOCC2)c1)c1ccc(Cl)c([N+](=O)[O-])c1,u,-99,n,n,n,u
CC(=O)C[C@H]1c2cc(C(F)(F)F)ccc2S(=O)(=O)N1C1CCCCC1,16µM,u,n,n,n,21µM
O=C1CCCN2N=C(SCC(=O)Nc3cccc(Cl)c3)SC2=N1,16µM,n,n,u,n,21µM
COc1cccc(Nc2cnc3ccc(-c4ccc(F)cc4)nn23)c1,x,x,n,x,x,x
N/C(Cc1nc(-c2ccc(F)cc2)cs1)=N\O,n,-54,n,n,n,n
O=C(CCCn1ncn2c(cc3occc32)c1=O)N1CCc2ccccc2C1,n,n,n,n,n,n
CNC(=O)CCC1CCCN(S(=O)(=O)c2cccc(F)c2)C1 (stereo unspecified),x,x,n,x,x,x
CCCC(=Nc1ccccc1OC)C1=C(O)CC(c2ccccc2)CC1=O (stereo unspecified),u,n,n,n,n,u
COc1ccc(-c2cc(C(=O)N3CCC3)c3ccccc3n2)cc1OC,n,n,n,n,n,n
COc1c2ccoc2cc2oc(=O)ccc12,n,n,n,n,n,n
COc1ccc(C2C(C(=O)OC(C)C)=C(C)Nc3nc4ccccc4n32)cc1 (stereo unspecified),x,x,n,x,x,x
CN(C)CCCN(C(=O)COc1ccccc1)c1nc2ccc(F)cc2s1,n,n,u,n,n,n
COc1ccc(/C=C/C(=O)Nc2ccccc2C(=O)NCC(c2ccc(OC)cc2)N(C)C)cc1 (stereo unspecified),18µM,-78,n,u,u,23µM
CCOC(=O)[C@]12CCCC=C1N(Cc1ccc3c(c1)OCO3)C(=O)[C@H](CC(=O)NCc1cccc(C(F)(F)F)c1)C2,u,n,n,10µM,16µM,16µM
COc1ccc(N(CC(=O)NCc2ccncc2)S(=O)(=O)c2ccccc2[N+](=O)[O-])c(OC)c1,n,n,n,n,n,n
O=C(CN1CCCCC1)N1CCc2ccccc21,n,n,u,n,n,n
Cc1cscc1NC(=O)/C=C/C(=O)O,n,x,u,n,n,n
Cc1cccc(N2CCN(C(=O)CCCSc3nc4ccccc4[nH]3)CC2)c1C,16.4µM,u,n,u,u,u
CC(C)c1cnc2c(c1SCC(=O)Nc1ccc(OC(F)(F)F)cc1)c(=O)n(C)c(=O)n2C,9.2µM,x,n,x,x,8.2µM
COc1ccc(N2CCN(C(=O)c3ccc(C)c(Cl)c3)CC2)cc1,u,n,u,n,n,18µM
SMILES,TDP1 cell CPT,IL1B secr inh,ALOX12 inh,HT1080-NT tox,HT1080 IDH1KD tx,DT40 TDP1 no CPT
CCN(CC)CCCNC(=O)c1cc2c(-c3cccc(OC)c3)nn(C)c2s1,u,u,n,u,u,15µM
CC1Cc2nc(SCC(=O)NC3CCCCC3)n(C)c(=O)c2S1 (stereo unspecified),n,n,n,n,n,n
CC1CCc2c(sc(NC(=O)CSc3ncn[nH]3)c2C#N)C1 (stereo unspecified),u,n,n,n,u,23µM
COc1ccc2ccccc2c1C1NC(=O)c2ccccc2N1 (stereo unspecified),2.6µM,n,n,5.2µM,u,3.7µM
CNC(=O)c1ccc(CN(C(=O)c2ccsc2)C2CC2)cc1,x,x,n,x,x,x
CCNc1nc(NCC)n2c(SCC(=O)Nc3ccc(NC(C)=O)cc3)nnc2n1,n,n,n,n,n,n
O=C(NCc1ccccc1OC(F)F)c1ccccc1-n1cnnn1,x,x,n,x,x,x
Cc1ccc(OCCCNCCO)c(Br)c1,4.6µM,-60,n,u,21µM,4.6µM
COc1cc(NC(=O)c2cc(OC)c(OC)c(OC)c2)c(OC)cc1NC(=O)CN1CCCCC1,u,n,n,n,n,u
O=C(CCSc1nc(-c2ccco2)cc(C(F)(F)F)n1)N1CCN(c2ccccn2)CC1,u,u,n,n,n,16µM
CCOc1ccc(Br)cc1C1C(C(=O)OC)=C(C)NC2=C1C(=O)c1ccccc12 (stereo unspecified),u,x,n,x,x,u
CCc1c(C(=O)Nc2ccccc2)csc1C,x,x,n,x,x,x
CCOC(=O)c1sc2nccc(N(C)C)c2c1N=CNOCc1ccccc1,u,n,n,n,n,u
Cc1cc2cc3c(cc2nc1SCC(=O)Nc1ccccc1)CCC3,15µM,n,n,n,n,13µM
COc1ccc(C)cc1NS(=O)(=O)c1ccc(-c2coc(C)n2)cc1,x,x,n,x,x,x
COc1ccc(C(=O)NC(CC(=O)O)c2cc([N+](=O)[O-])ccc2Cl)cc1 (stereo unspecified),n,n,n,n,n,n
O=C(c1cc(-c2ccc(Cl)cc2)nc2ccccc12)N1CCC1,18µM,n,n,n,n,16µM
COc1cccc(CN2CC(C(=O)N3CCN(c4ccc(Cl)cc4)CC3)CCC2=O)c1 (stereo unspecified),23µM,n,n,n,n,21µM
CC1CCCCN1C(=S)NC(=O)c1cccs1 (stereo unspecified),u,n,n,n,n,16µM
COc1ccc(Cl)cc1NC(=O)C1CCN(S(=O)(=O)c2ccc3c(c2)CC(C)N3C(C)=O)CC1 (stereo unspecified),16.4µM,x,n,x,x,20.6µM
O=C(NCc1ccco1)c1cc(-c2ccc(Cl)cc2)on1,n,n,n,n,n,n
Cc1ccccc1-c1nc(NCCN(C)C)nc2ccsc12,n,n,n,u,n,u
CCOC(=O)Cc1csc(NC(=O)COc2ccccc2)n1,n,n,n,10µM,n,n
COc1cc(OC)c2c(C)c(CC(=O)Nc3ccc(Cn4cncn4)cc3)c(=O)oc2c1,x,x,n,x,x,x
CC(C)Cn1cnc2c1c(=O)n(CC(=O)Nc1ccc(C#N)cc1)c(=O)n2Cc1ccccc1,x,x,n,x,x,x
COc1cccc2c(N/N=C/c3ccc(O)c(O)c3)cc(C)nc12,n,n,20µM,n,n,n
COC(=O)c1cc(S(=O)(=O)Nc2c(C)cccc2C)cn1C,n,n,n,n,n,n
CCCN(CCC)Cc1c(C(=O)N/N=C/c2c[nH]c3ccccc23)nnn1-c1nonc1N,n,u,n,u,29µM,n
